# Experimental data reported in PubChem BioAssay AID1851 (National Center for Advancing Translational Sciences (NCATS), 2009).
# About 4,000 (25%) of roughly 16,000 compounds were called active. Not shown: some 26% with an inconclusive outcome. Calls come from the whole dose curve; as a rule, active = well fitted curve in the direction sought with a large enough effect; inconclusive = small, poorly fitted or top-dose-only effect, or effect the other way; inactive = no such curve, though single readings can be large or run the other way. Not all results are given here.
# Target: Cytochrome P450 2C9 (Homo sapiens) (UniProt P11712)
# Assay: Cytochrome panel assay with activity outcomes
# Conditions: recombinant CYP, pro-luciferin dealkylation, luminescence, p450-cyp2c9; series mostly up to 57.1 µM; activity, negative = inhibition: at the top concentration
# % is set by controls: 0 for no effect and ±100 for the full control effect.
# Sequence of Cytochrome P450 2C9 (Homo sapiens) (P11712 whole entry, looked up): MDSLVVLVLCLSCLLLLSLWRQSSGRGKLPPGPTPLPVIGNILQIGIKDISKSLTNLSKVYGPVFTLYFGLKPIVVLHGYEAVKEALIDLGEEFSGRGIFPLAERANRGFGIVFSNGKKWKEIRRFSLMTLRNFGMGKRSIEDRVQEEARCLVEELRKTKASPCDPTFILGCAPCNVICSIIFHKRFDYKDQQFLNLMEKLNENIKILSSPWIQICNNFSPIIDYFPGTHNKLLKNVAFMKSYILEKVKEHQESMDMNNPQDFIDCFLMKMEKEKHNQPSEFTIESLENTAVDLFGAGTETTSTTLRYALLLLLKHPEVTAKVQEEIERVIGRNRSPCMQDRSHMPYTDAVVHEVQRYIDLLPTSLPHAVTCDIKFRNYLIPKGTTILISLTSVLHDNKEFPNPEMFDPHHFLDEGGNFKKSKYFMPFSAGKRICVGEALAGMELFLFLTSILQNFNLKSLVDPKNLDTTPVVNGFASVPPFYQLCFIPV
SMILES,"activity, negative = inhibition",AC50
COc1ccc(-n2c(=O)c(-c3cn(C)c4ccccc34)nc3cnc(OC)nc32)cc1,-6.46% (inactive),–
c1nc(NC2CC2)c2cc(-c3ccoc3)ccc2n1,-5.58% [at 2.29 µM] (inactive),–
N#Cc1ccc(CN2CC3(CCN(C(=O)c4cc(C(F)(F)F)cc(C(F)(F)F)c4)CC3)C2)cc1,-15.8% (inactive),–
Cc1cc(C)c2nc(-c3ccccn3)cc(C(=O)Nc3ccc(S(=O)(=O)Nc4cc(C)on4)cc3)c2c1,–,7.08 µM (active)
COc1ccc(-n2c(=O)c(-c3ccccc3)nc3cnc(N4CCNCC4)nc32)cc1,1.05% (inactive),–
COc1ccc(-c2cn3c(C)c(C(=O)NCCN4CCOCC4)sc3n2)cc1,–,7.94 µM (active)
C[C@@H]1/C=C\CC(=O)OC[C@H]2O[C@@H](C=C[C@@H]2O)[C@H](C)/C=C\CC(=O)OC1,-2.72% [at 11.4 µM] (inactive),–
C[C@@H](C(=O)Nc1ccc2ccccc2c1)[C@@H]1C[C@@]1(C)[C@@H](NC(=O)OCc1ccccc1)c1ccccc1,6.52% (inactive),–
CC(=O)[C@H]1CC[C@H]2[C@@H]3C=CC4=CC(=O)CC[C@@]4(C)[C@H]3CC[C@]12C,-25% [at 25.6 µM] (inactive),–
COC(=O)[C@@]1(Cc2ccccc2)[C@H]2c3cc(C(=O)N4CCCC4)n(Cc4ccc(OC)c(OC)c4)c3C[C@H]2CN1C(=O)c1ccccc1,–,1.26 µM (active)
COCCNc1cc(-c2c(C)noc2C)ncn1,6.99% [at 2.29 µM] (inactive),–
COc1ccc(CNn2c(C)nc3ccccc3c2=O)cc1,–,5.62 µM (active)
c1cncc(-c2cncnc2NCc2cccs2)c1,-1.39% [at 2.29 µM] (inactive),–
CS(=O)(=O)Nc1cccc(-c2nc(N3CCOCC3)c3ccccc3n2)c1,-0.621% [at 2.29 µM] (inactive),–
CCOc1ccc(C(=O)Nc2cnn(Cc3ccc(Cl)c(Cl)c3)c2)cc1,–,17.8 µM (active)
COc1cc(C2NC(=O)NC(O)(C(F)(F)F)C2C(=O)c2ccc(Cl)cc2)ccc1O (centres undefined),-18.5% (inactive),–
CN1Cc2c(C(=O)OC(C)(C)C)ncn2-c2ccsc2C1=O,–,5.01 µM (active)
Cc1ccc(-n2c(-c3cc(C)n(C)n3)n[nH]c2=S)cc1,5.76% (inactive),–
COc1ccccc1NC(=O)CN1CCN(CC(=O)Nc2ccc(OCc3ccccc3)cc2)CC1,–,2.24 µM (active)
Cc1ccc(-n2c(O)cnc2Nc2nc(C)cc(C)n2)cc1,4.21% (inactive),–
O=C(c1cc(C(F)(F)F)cc(C(F)(F)F)c1)N1CCC2(CC1)CN(Cc1ccncc1)C2,–,10 µM (active)
Cc1ccc(NC(=S)NC(=O)c2c(-c3ccccc3Cl)noc2C)cc1,–,1.41 µM (active)
COc1ccc(-n2c(=O)c(-c3ccc(F)cc3)nc3cnc(N4CCOCC4)nc32)cc1,9.27% (inactive),–
Cc1[nH]nc(N2CCCCCC2)c1[N+](=O)[O-],–,17.8 µM (active)
